Laboratory results taken from PubChem BioAssay (Tox21).
Values joined by “and” are separate entries in the source; they are usually repeats but may differ in a detail not shown here. Equal entries are not always repeated. Results filed as inconclusive are left out. A call without a number means that no potency is given here. More than one record can exist for a structure, and the calls need not agree. Active and inactive are the calls of the source. Unless noted, calls follow the shape of the full dose curve.

Legend:
[1] = Nuclear factor erythroid 2-related factor 2/antioxidant responsive element (Nrf2/ARE) small molecule agonists: qHTS cell viability counter screen in human keratinocytes (AID 1919968; active = well fitted curve in the direction sought with a large enough effect in the repeat runs; an effect the other way counts as inactive or inconclusive; also: nearly all actives have a fitted effect of over 55% in size; also: potency is read from the fitted curve at half-maximal effect)
Summary of the method: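 Viability counter-screen: KeratinoSens reporter cells, DMSO-delivered compounds, 23 h at 37 C, CellTiter-Fluor fluorescence.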

[2] = Nuclear factor erythroid 2-related factor 2/antioxidant responsive element (Nrf2/ARE) small molecule agonists: luciferase reporter gene qHTS assay in human keratinocytes (AID 1919969); also: nearly all actives have a fitted effect of over 35% in size; also: potency is read from the fitted curve at half-maximal effect
[3] = target: Gonadotropin-releasing hormone receptor (Homo sapiens) (UniProt P30968); test: Human gonadotropin-releasing hormone receptor (GnRHR) small molecule agonists, calcium flux assay in GnRHR-HEK293 cells (AID 1920063); also: nearly all actives have a fitted effect of over 35% in size
Summary of the method: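 Tox21-format agonist screen using human GnRHR-expressing HEK293 cells and a fluorescent calcium dye; kinetic 3-min fluorescence reading after compound addition, 15-point concentration series run in triplicate.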

[4] = target: KiSS-1 receptor (Homo sapiens) (UniProt Q969F8); test: Human kisspeptin (KISS1R) small molecule agonists, calcium flux assay in KISS1R-HEK293 cells (AID 1920064; active = well fitted curve in the direction sought with a large enough effect in the repeat runs; an effect the other way counts as inactive or inconclusive)
Summary of the method: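 Intracellular calcium mobilization in KISS1R-HEK293 cells was recorded by fluorescence (Ex/Em 480/540) for 3 min following compound addition to cells pre-loaded 1 h with calcium dye.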

[5] = G protein-coupled receptor (GPCR) small molecule agonists, calcium flux assay: HEK293 wild type cell line counter screen (AID 1920065)
Summary of the method: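 In this agonist-mode screen, ATP is the positive control and DMSO the vehicle. Cells grow 18 h before a 1 h dye incubation at 37 C; signal is taken at Ex/Em 480/540 over 3 min.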

[6] = p53 small molecule agonists, cell-based qHTS assay with human liver microsomes (AID 1963577)
Summary of the method: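 p53RE-bla reporter cells were pre-incubated 5 h at 37 C, then treated with compounds plus human liver microsomes (0.5 mg/mL final) and NADPH (0.5 mg/mL final) for 16 h at 37 C. Beta-lactamase activity was read by LiveBLAzer fluorescence after 2 h at room temperature.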

[7] = p53 small molecule agonists, cell-based qHTS assay with rat liver microsomes (AID 1963578)
Summary of the method: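 p53RE-bla cells were exposed to compounds together with rat liver microsomes (0.5 mg/mL final) and NADPH (0.5 mg/mL final) for 16 h at 37 C, then read by LiveBLAzer beta-lactamase fluorescence after 2 h at room temperature.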

[8] = p53 small molecule agonists, cell-based qHTS assay with human liver microsomes: qHTS cell viability counter screen (AID 1963579); also: nearly all actives have a fitted effect of over 45% in size
Summary of the method: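 p53RE-bla cells (4,000/well) were pre-incubated 5 h at 37 C, then given compounds in DMSO plus human liver microsomes (0.5 mg/mL final) and NADPH (0.5 mg/mL final) for 16 h at 37 C. Viability was read by CellTiter-Glo luminescence.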

[9] = p53 small molecule agonists, cell-based qHTS assay with rat liver microsomes: qHTS cell viability counter screen (AID 1963580); also: nearly all actives have a fitted effect of over 45% in size; also: potency is read from the fitted curve at half-maximal effect
Summary of the method: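 In HCT-116 cells carrying a p53 response element-bla reporter, compounds were metabolically activated in situ by rat liver microsomes with NADPH over 16 h. Cell ATP content then served as the cytotoxicity measure.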

[10] = p53 small molecule agonists, cell-based qHTS assay: qHTS cell viability counter screen (AID 1963581); also: nearly all actives have a fitted effect of over 45% in size
Summary of the method: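 Compounds are pinned onto HCT-116 p53RE-bla cells and left 16 h at 37 C. Following the reporter FRET read, ATP is quantified by CellTiter-Glo luminescence after 30 min at room temperature.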

[11] = p53 small molecule agonists, cell-based qHTS assay (AID 1963582; active = well fitted activation curve with a large enough effect in the signal ratio in the repeat runs, not every such curve was filed as active; the % refers to the signal ratio)
Summary of the method: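 Agonist activity was scored from beta-lactamase FRET fluorescence in p53RE-bla cells treated 16 h at 37 C with compounds in DMSO, substrate incubation being 2 h at room temperature.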

[12] = target: 5-hydroxytryptamine receptor 2A (Homo sapiens) (UniProt P28223); test: 5-hydroxytryptamine receptor 2A (HTR2A) small molecule antagonists, cell-based qHTS assay (AID 1963586); also: nearly all actives have a fitted effect of over 45% in size; also: potency is read from the fitted curve at half-maximal effect
Summary of the method: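 Antagonist-mode intracellular calcium assay: DOI (4 nM) added after 5 min compound pre-incubation at room temperature to dye-loaded HTR2A-CHO cells. Fluorescence followed for 3 min, sampled every second.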

[13] = target: 5-hydroxytryptamine receptor 2A (Homo sapiens) (UniProt P28223); test: 5-hydroxytryptamine receptor 2A (HTR2A) small molecule agonists, cell-based qHTS assay (AID 1963587); also: nearly all actives have a fitted effect of over 30% in size; also: potency is read from the fitted curve at half-maximal effect
Summary of the method: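 HTR2A-CHO cells, plated 18 h at 37 C/5% CO2, dye-loaded 1 h at 37 C; compounds in DMSO added by pin tool (agonist mode). Intracellular calcium flux read as kinetic fluorescence on FDSS over 2 min at 1 s intervals.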

[14] = target: Muscarinic acetylcholine receptor M1 (Homo sapiens) (UniProt P11229); test: Cholinergic receptor muscarinic 1 (CHRM1) small molecule agonists, cell-based qHTS assay (AID 1963589); also: nearly all actives have a fitted effect of over 35% in size
Summary of the method: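 Stable CHRM1-CHO cells (human receptor) were incubated 18 h, dye-loaded for 1 h at 37 C and exposed to test compounds for agonist activity, with calcium-dependent fluorescence followed kinetically.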

[15] = cAMP Responsive Elements (CRE) small molecule agonists, cell-based qHTS assay (AID 1963590)
Summary of the method: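 FRET-based beta-lactamase readout (LiveBLAzer B/G, 2 h RT) quantified CRE activation in HEK 293T CRE-bla cells after 3 h treatment with DMSO-dissolved compounds.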

[16] = cAMP Responsive Elements (CRE) small molecule antagonists, cell-based qHTS assay (AID 1963591; active = well fitted inhibition curve with a large enough effect in the signal ratio in the repeat runs, not every such curve was filed as active; the % refers to the signal ratio)
Summary of the method: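 qHTS in CRE-bla HEK 293T cells: compound in DMSO, then 0.25 uM NKH477 (final), 3 h at 37 °C/5% CO2; beta-lactamase FRET read-out after 2 h substrate incubation.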

[17] = target: Beta-2 adrenergic receptor (Homo sapiens) (UniProt P07550); test: Adrenergic beta2 receptor (ADRB2) small molecule antagonists, cell-based qHTS assay (AID 1963592); also: nearly all actives have a fitted effect of over 50% in size; also: potency is read from the fitted curve at half-maximal effect
Summary of the method: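 Cells (CHO, stable ADRB2 overexpression) incubated 18-20hr at 37C; compounds added from DMSO; agonist mix (1nM isoproterenol, 100uM IBMX, 25uM Ro-20-1724) added; 0.5hr RT; d2-cAMP and anti-cAMP-cryptate added; 1hr RT; 665/615 nm read.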

[18] = target: D(2) dopamine receptor (Homo sapiens) (UniProt P14416); test: Dopamine D2 receptor (DRD2) small molecule agonists, cell-based qHTS assay (AID 1963594); also: nearly all actives have a fitted effect of over 35% in size
Summary of the method: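 HEK293 cells stably expressing DRD2 were cultured 24 h at 37 C, then given Ro20-1724 (0.1 mM final) and compounds for 10 min at room temperature. NKH477 (200nM) was then added for 30 min. cAMP was read by HTRF.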

[19] = target: D(2) dopamine receptor (Homo sapiens) (UniProt P14416); test: Dopamine D2 receptor (DRD2) small molecule antagonists, cell-based qHTS assay (AID 1963595; active = well fitted inhibition curve with a large enough effect in the signal ratio in the repeat runs, with a control signal flat; the % refers to the signal ratio)
Summary of the method: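 Antagonist mode in DRD2-HEK293 cells: after compound addition with 0.1 mM Ro20-1724, cells received quinpirole (12 nM) and NKH477 (200 nM) for 30 min at room temperature; HTRF cAMP read after 1 h detection.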

[20] = target: Muscarinic acetylcholine receptor M1 (Homo sapiens) (UniProt P11229); test: Cholinergic receptor muscarinic 1 (CHRM1) small molecule antagonists, cell-based qHTS assay (AID 1963588); also: nearly all actives have a fitted effect of over 40% in size; also: potency is read from the fitted curve at half-maximal effect
Summary of the method: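 CHRM1-CHO calcium-flux assay, antagonist mode. Cells were seeded 18 h, dye-loaded 1 h at 37 C and given compound for 5 min at RT, then acetylcholine was added at 50nM. FDSS fluorescence was read 3 min; 15 concentrations, three runs.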

Sequence of Beta-2 adrenergic receptor (Homo sapiens) (P07550 whole entry, looked up): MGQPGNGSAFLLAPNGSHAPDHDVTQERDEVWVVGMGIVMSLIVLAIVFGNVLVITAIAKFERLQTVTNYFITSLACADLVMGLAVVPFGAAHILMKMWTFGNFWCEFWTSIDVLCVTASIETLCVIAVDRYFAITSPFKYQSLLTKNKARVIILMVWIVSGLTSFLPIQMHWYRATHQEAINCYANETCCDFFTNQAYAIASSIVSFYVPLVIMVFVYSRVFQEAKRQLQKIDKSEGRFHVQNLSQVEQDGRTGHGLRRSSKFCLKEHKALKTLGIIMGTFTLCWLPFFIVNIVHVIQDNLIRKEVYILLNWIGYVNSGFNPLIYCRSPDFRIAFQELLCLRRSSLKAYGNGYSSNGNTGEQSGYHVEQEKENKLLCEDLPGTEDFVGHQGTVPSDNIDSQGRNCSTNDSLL
Sequence of Muscarinic acetylcholine receptor M1 (Homo sapiens) (P11229 whole entry, looked up): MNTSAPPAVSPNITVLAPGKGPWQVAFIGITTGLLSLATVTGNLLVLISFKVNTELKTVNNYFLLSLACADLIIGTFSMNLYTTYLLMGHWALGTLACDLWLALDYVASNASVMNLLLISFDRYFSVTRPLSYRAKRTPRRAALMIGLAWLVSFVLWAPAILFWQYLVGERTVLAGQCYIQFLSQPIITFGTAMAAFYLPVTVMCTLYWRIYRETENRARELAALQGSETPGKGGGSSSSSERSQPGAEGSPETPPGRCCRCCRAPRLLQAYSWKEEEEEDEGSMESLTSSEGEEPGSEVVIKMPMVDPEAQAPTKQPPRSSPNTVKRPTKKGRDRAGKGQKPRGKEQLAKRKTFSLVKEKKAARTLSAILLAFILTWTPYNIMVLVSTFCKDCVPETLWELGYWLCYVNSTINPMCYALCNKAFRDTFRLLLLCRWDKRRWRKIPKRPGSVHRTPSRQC
Sequence of 5-hydroxytryptamine receptor 2A (Homo sapiens) (P28223 whole entry, looked up): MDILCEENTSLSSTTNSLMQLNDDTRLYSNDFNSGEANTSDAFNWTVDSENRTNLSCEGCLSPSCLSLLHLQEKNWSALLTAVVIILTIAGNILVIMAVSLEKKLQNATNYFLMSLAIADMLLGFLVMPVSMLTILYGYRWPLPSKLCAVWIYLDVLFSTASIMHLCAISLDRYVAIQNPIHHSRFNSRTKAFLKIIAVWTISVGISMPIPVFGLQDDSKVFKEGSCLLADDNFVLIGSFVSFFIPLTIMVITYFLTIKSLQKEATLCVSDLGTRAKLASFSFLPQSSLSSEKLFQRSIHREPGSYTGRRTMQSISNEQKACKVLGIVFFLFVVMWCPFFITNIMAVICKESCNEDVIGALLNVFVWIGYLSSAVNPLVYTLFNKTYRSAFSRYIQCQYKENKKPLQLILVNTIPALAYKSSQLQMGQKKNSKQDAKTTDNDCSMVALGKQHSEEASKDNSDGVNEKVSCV
Sequence of KiSS-1 receptor (Homo sapiens) (Q969F8 whole entry, looked up): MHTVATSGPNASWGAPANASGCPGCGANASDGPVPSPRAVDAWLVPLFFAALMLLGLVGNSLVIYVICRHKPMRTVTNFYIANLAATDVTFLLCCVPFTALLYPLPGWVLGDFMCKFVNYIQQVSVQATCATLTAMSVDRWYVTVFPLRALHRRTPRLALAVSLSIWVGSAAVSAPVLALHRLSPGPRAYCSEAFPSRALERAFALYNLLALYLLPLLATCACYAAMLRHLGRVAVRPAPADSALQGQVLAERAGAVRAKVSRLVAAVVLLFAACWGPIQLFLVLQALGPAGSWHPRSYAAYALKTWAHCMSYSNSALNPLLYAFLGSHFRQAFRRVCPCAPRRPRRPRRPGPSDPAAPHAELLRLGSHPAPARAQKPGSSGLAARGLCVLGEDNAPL
Sequence of Gonadotropin-releasing hormone receptor (Homo sapiens) (P30968 whole entry, looked up): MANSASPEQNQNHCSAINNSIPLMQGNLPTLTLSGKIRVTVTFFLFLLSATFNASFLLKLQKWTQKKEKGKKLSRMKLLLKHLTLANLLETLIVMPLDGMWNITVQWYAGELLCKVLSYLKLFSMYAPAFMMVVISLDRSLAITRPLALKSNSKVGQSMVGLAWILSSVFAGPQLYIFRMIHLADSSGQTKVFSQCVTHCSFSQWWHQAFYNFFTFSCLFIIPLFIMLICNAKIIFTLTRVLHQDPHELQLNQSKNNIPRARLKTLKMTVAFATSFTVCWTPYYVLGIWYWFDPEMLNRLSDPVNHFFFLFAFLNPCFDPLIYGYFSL
Sequence of D(2) dopamine receptor (Homo sapiens) (P14416 whole entry, looked up): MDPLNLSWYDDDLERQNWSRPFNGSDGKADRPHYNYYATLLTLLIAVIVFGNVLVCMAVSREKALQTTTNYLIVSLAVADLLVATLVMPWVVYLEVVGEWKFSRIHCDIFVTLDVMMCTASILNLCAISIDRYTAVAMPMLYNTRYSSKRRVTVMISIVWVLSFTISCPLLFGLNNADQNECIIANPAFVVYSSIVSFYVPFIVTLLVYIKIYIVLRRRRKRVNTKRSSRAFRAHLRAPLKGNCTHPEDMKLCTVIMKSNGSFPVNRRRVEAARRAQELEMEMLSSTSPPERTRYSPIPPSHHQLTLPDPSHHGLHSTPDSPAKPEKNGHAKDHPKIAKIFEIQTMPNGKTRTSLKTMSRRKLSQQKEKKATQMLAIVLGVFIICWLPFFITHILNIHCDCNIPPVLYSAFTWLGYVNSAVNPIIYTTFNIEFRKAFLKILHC

Row | SMILES | Potency [1] | Potency [2] | Potency [3] | Potency [4] | Potency [5] | Potency [6] | Potency [7] | Potency [8] | Potency [9] | Potency [10] | Potency [11] | Potency [12] | Potency [13] | Potency [14] | Potency [15] | Potency [16] | Potency [17] | Potency [18] | Potency [19] | Potency [20]
1 | Nc1ncc([N+](=O)[O-])s1 | inactive | inactive | inactive | inactive | inactive | inactive | inactive | inactive | inactive | inactive | inactive | inactive | inactive | inactive | inactive | inactive | inactive | inactive | inactive | –
2 | C=CCc1ccccc1O | inactive | inactive | inactive | inactive | inactive | inactive | inactive | inactive | inactive | inactive | inactive | inactive | inactive | – | inactive | inactive | inactive | inactive | inactive | inactive
3 | CC(C)CCON=O | inactive | inactive | inactive | inactive | inactive | inactive | inactive | inactive | inactive | inactive | inactive | inactive | inactive | – | inactive | inactive | inactive | – | inactive | inactive
4 | Cc1ccc(O)c(C)c1 | inactive | inactive | inactive | inactive | inactive | inactive | inactive | inactive | inactive | inactive | inactive | inactive | inactive | inactive | inactive | inactive | inactive | inactive | inactive | –
5 | CCC(Cl)[N+](=O)[O-] (stereo not given) | inactive | inactive | inactive | inactive | inactive | inactive | inactive | inactive | inactive | inactive | inactive | inactive | inactive | inactive | – | inactive | inactive | inactive | inactive | inactive
6 | CN1CSC(=S)N(C)C1 | 2.72 µM (active) | 1.21 µM (active) and 2.43 µM (active) | inactive | inactive | inactive | inactive | inactive | inactive | 20.3 µM (active) | inactive | inactive | inactive | inactive | inactive | – | – | inactive | inactive | inactive | inactive
7 | CCOC(=O)C(O)(c1ccc(Cl)cc1)c1ccc(Cl)cc1 | 61.8 µM (active) | inactive | inactive | inactive | inactive | inactive | inactive | inactive | inactive | inactive | inactive | 33.8 µM (active) and inactive | 6.99 µM (active) and inactive | inactive | – | – | 69.3 µM (active) and inactive | inactive | inactive | 8.48 µM (active)
